Inconclusive results are not listed. A number with no mark means an inactive call. Active and inactive are the calls of the source. Calls come from the whole dose curve; as a rule, active = well fitted activation curve with a large enough effect in the repeat runs; inconclusive = weak or mixed curves; inactive = flat fitted curve, though single readings scatter.
assay: A CellTox Green Cytotoxicity Assay to monitor cytotoxicity in HEK293 cells - 8 hour (AID 1224884); details: CellTox Green fluorescence; series mostly up to 76.8 µM; cytotoxicity increase: at the top concentration; note: nearly all actives have a fitted effect of over 35% in size
Source text: National Center for Advancing Translational Sciences [NCATS]
NIH Chemical Genomics Center [NCGC]
U.S. Environmental Protection Agency [EPA]
National Institutes of Environmental Health Sciences [NIEHS]
National Toxicology Program [NTP]
Cell-based models are critical for drug discovery. Determining the natural cytotoxic effects resulting from test compounds is an essential research activity. A CellTox Green Cytotoxicity Assay to monitor cytotoxicity in real time of continues cell culture during 40 hours of the compound treatment was used to screen Tox21 10K library compounds in Hek293 cells. CellTox Green Cytotoxicity Assay is a nonlytic, homogeneous, biofluorescent method to measure cytotoxicity in cell culture after experimental manipulation. The assay system uses a proprietary asymmetric cyanine dye that is excluded from viable cells but preferentially stains the dead cell's DNA. […] Viable cells produce no appreciable increases in fluorescence. Therefore, the fluorescence signal produced by the binding interaction with dead cell DNA is proportional to cytotoxicity.
The mixture of Hek293 cell suspension and reagents were dispensed at 600cells/6 ul/well in 1536-well tissue culture treated black solid bottom plates using a Multidrop dispenser. After the assay plates were incubated at a 37 C/5% CO2 incubator for 5 hours, 23 nL of compounds dissolved in DMSO, positive and negative controls was transferred to the assay plate by a pintool work station. The plates were incubated at 37 C for 40 hours. The fluorescence intensity were measured at 0h, 8h, 16h, 24h, 32h and 40h time points using ViewLux plate reader during compound treatment.
% is set by controls: 0 for no effect and ±100 for the full control effect; potency is the fitted concentration of half-maximal effect.

Row | Structure (SMILES) | cytotoxicity increase | Potency
1 | CNc1ccccc1 | -9.99% | 
2 | O=Cc1ccc([N+](=O)[O-])cc1 | -7.36% | 
3 | CC(C)(C)NCC(O)COc1ccc(NC(=O)NC2CCCCC2)cc1 (stereo not given) | -9.35% [at 35.3 µM] | 
4 | CC(O)CN (stereo not given) | -4.79% | 
5 | Cc1cc(C)n(CO)n1 | 2.19% | 
6 | COc1ccnc2c1CCCCC2S(=O)c1nc2ccccc2[nH]1 (stereo not given) | 0.576% [at 35.3 µM] | 
7 | CC(C(=O)O)c1ccc2c(c1)Cc1cccnc1O2 (stereo not given) | -7.27% [at 35.3 µM] | 
8 | CCCCCCCCCCCC(=O)OCC | -9.06% | 
9 | O=S(=O)(O)c1cc(Cl)c(Cl)cc1Cl | 9.48% | 
10 | Cc1ccc(NC=O)c(C)c1 | 22.7% | 
11 | CC1=C(C)C(=O)C(C(CCCCCC(=O)O)c2ccccc2)=C(C)C1=O (stereo not given) | 1.91% [at 35.3 µM] | 
12 | O=C(OC1C[C@H]2CC[C@@H](C1)[N+]21CCCC1)C(O)(c1ccccc1)c1ccccc1 (stereo not given in full) | -4.65% [at 35.3 µM] | 
13 | C(/C=C/C=C/Nc1ccccc1)=Nc1ccccc1 | 13.3% | 
14 | CCCCCCCCCCCCCCCCN |  | 19 µM (active)
15 | Nc1nc(Cl)nc2c1ncn2[C@H]1C[C@H](O)[C@@H](CO)O1 | -5.8% | 
16 | CCC(C(=O)O)c1ccc(N2Cc3ccccc3C2=O)cc1 (stereo not given) | -3.64% [at 35.3 µM] | 
17 | Cc1cccc(C)c1NC(=O)CN1CCCC1 | 0.818% [at 35.3 µM] | 
18 | CC(=O)Nc1ccccc1O | 27.7% | 
19 | SCCOCCOCCS | -13.3% | 
20 | CCCCCCCCCCCCCCCCCCCl | 13.7% [at 6.97 µM] | 

Row | Structure (SMILES) | cytotoxicity increase | Potency
21 | CCCC1CCOC(C)S1 (stereo not given) | 1.27% | 
22 | O=C(O)c1c2ccccc2cc2ccccc12 | -2% | 
23 | CCN(CC)CC(=O)OCC(=O)[C@@]1(O)CC[C@H]2[C@@H]3CCC4=CC(=O)CC[C@]4(C)[C@H]3[C@@H](O)C[C@@]21C | 6.37% [at 35.3 µM] | 
24 | Sc1nc(S)nc(S)n1 | -4.65% [at 35.3 µM] | 
25 | OCCCO | 4.06% | 
26 | FC1(F)C(F)(F)C(F)(F)C2(F)C(F)(C1(F)F)C(F)(F)C(F)(F)C1(F)C(F)(F)C(F)(F)C(F)(F)C(F)(F)C12F (stereo not given) | -2.05% | 
27 | Cc1c(Cl)cccc1[N+](=O)[O-] | -7.79% | 
28 | CCCCC(CC)COCCC#N (stereo not given) | -8.13% | 
29 | COC(=O)/C=C/C(C)=C\C=C\C(C)=C\C=C\C=C(C)\C=C\C=C(C)\C=C\C(=O)O | 5.6% | 
30 | CC(C)NC(=O)c1ccccc1N | 1.52% | 
31 | c1ccc(CCNc2nc(-c3ccccc3)cs2)cc1 | 3.75% [at 35.3 µM] | 
32 | CCC(=O)O[C@]1(C(=O)COC)[C@@H](C)C[C@H]2[C@@H]3CCC4=CC(=O)C=C[C@]4(C)C3(F)[C@@H](O)C[C@@]21C (stereo not given in full) | -0.538% [at 35.3 µM] | 
33 | C/C(=C(\CCO)SS/C(CCO)=C(\C)N(C=O)Cc1cnc(C)nc1N)N(C=O)Cc1cnc(C)nc1N | -1.55% [at 35.3 µM] | 
34 | CCCC(=O)OCc1ccccc1 | 0.384% | 
35 | Cc1ccc2c(Cl)cc(Cl)c(O)c2n1 | -3.53% [at 35.3 µM] | 
36 | CC/C=C\CCO | 0.447% | 
37 | Cc1c(N=C=O)cccc1N=C=O | -1.18% | 
38 | CCn1nc(Cc2ccccc2)cc1C1CCN(C[C@H]2C[C@H](N(C)[C@@H](C(=O)O)C(C)C)C[C@@H]2c2cccc(F)c2)CC1 | 3.09% | 
39 | Cc1cc(SC2=C(O)C[C@@](CCc3ccc(N)cc3)(C(C)C)OC2=O)c(C(C)(C)C)cc1CO | -0.546% | 
40 | O=C1C=CCCC1 | 0.593% | 

From PubChem BioAssay (Tox21)
